The list shows a part of the results. Active and inactive are the calls of the source.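 How the source made its calls, unless noted: active means inhibition reaching about 45% at 4 µM in either replicate (limit read from the data); inactive means the rest.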
Key:
[1] = Brca1-Bard1 BiLC signal decrease – luminescence, single concentration, counter-screen for Mdm2/MdmX interaction inhibitor project, confirmation (AID 504668; call rule not given here); conditions: Brca1/Bard1 bimolecular luciferase complementation counterscreen, at 8 µM, stronger effect = higher value
[2] = inhibition of PEG-3 promoter luciferase signal – cell-based, HeLa, luciferase reporter, single concentration, confirmation (AID 602417;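 active means at 20 µM dose, 40% or more inhibition averaged across four replicates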); conditions: HeLa PEG-Prom luciferase reporter, luminescence, overnight; at 20 µM; stronger effect = higher value
[3] = target: PEG-3 (UniProt Q6IN02); test: inhibition of PEG-3 promoter-driven reporter – cell-based, HeLa, luciferase, CREF/GAPDH counter-screen panel, dose response (AID 624167); conditions: CREF/GAPDH counter-screens; HeLa PEG-Prom luciferase reporter, overnight, run 1, dose range 1, at 100 µM (top of the series) unless noted
PEG-3, sequence (Q6IN02 whole entry, looked up): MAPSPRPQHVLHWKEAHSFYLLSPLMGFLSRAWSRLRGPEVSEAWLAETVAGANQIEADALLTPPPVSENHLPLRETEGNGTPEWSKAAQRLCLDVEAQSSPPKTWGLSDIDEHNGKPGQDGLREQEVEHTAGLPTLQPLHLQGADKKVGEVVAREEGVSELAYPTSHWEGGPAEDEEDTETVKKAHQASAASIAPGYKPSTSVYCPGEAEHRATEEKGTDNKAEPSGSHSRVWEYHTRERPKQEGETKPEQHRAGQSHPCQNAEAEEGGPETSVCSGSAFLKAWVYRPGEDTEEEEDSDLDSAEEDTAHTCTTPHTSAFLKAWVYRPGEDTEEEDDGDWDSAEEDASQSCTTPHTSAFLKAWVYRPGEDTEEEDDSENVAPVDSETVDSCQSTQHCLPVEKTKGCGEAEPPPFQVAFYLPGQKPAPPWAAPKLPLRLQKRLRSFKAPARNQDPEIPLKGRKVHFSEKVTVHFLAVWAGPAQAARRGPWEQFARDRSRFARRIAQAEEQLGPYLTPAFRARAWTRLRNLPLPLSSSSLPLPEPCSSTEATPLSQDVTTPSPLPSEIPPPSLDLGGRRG

[4] = target: PEG-3 (UniProt Q6IN02); test: as above; conditions: CREF/GAPDH counter-screens; HeLa PEG-Prom luciferase reporter, overnight, run 2, dose range 1, at 100 µM (top of the series) unless noted
[5] = system: Rat fibroblasts (CREF); test: as above; conditions: CREF/GAPDH counter-screens; run 1, dose range 1, at 100 µM (top of the series)
[6] = system: Rat fibroblasts (CREF); test: as above; conditions: CREF/GAPDH counter-screens; run 2, dose range 1, at 100 µM (top of the series)
[7] = target: Protein Mdm4 (Homo sapiens) + E3 ubiquitin-protein ligase Mdm2 (Homo sapiens) (UniProt O15151+Q00987); test: human Mdm2/MdmX binding disruption – cell-based, luminescence, single concentration, set 2, confirmation (AID 504601;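 active means mean inhibition of the luminescence signal across two replicates at or above 26 percent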); conditions: SaOS-2 split-luciferase Mdm2/MdmX complementation, at 8 µM, stronger effect = higher value
Protein Mdm4 (Homo sapiens) + E3 ubiquitin-protein ligase Mdm2 (Homo sapiens), sequence (O15151 whole entry, looked up): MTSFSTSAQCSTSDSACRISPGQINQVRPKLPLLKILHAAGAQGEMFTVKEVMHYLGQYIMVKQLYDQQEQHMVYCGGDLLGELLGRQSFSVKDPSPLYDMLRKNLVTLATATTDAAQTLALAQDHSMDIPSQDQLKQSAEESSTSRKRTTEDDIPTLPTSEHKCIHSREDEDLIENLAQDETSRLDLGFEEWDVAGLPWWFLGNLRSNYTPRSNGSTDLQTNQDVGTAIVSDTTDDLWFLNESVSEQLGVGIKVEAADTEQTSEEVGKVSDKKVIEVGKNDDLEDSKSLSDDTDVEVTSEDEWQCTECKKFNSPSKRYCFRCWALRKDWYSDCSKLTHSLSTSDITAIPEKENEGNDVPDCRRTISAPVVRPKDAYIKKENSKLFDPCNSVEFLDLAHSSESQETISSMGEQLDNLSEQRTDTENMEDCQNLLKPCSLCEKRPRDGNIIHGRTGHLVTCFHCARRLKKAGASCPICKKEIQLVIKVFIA
Protein Mdm4 (Homo sapiens) + E3 ubiquitin-protein ligase Mdm2 (Homo sapiens), sequence (Q00987 whole entry, looked up): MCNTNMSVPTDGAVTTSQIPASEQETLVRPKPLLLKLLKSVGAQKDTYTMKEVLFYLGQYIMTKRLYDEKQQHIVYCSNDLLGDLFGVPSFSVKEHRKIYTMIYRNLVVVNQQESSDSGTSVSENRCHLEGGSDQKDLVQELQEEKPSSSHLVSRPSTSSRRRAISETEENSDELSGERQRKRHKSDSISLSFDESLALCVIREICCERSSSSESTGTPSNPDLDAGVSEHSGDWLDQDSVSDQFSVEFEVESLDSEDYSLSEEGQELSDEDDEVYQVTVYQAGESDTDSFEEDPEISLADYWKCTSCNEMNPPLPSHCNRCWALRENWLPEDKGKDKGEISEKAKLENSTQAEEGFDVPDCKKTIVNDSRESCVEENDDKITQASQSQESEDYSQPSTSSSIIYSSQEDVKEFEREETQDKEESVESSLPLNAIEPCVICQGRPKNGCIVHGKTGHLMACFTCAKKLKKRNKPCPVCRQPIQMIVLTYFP

[8] = NF-kB reporter suppression in CF airway cells – cell-based, GFP fluorescence, single concentration, confirmation (AID 602472; in the data active means inhibition above about 40%;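 further: stimulus PAF is a Pseudomonas aeruginosa filtrate and not platelet activating factor; plate controls were DMSO wells with stimulus for no effect and unstimulated DMSO wells for full effect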); conditions: KKLEB CF airway cells, PAF-induced NF-kB-GFP fluorescence, overnight; at 5 µM; stronger effect = higher value
[9] = target: COP9 signalosome complex subunit 5 (Homo sapiens) (UniProt Q92905); test: blockers of CSN-driven cullin deneddylation – biochemical, fluorescence polarization, single concentration, SCF-Nedd8OG substrate, confirmation (AID 720654; in the data active means inhibition above about 50%;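 further: 0% = DMSO with enzyme and 100% = no enzyme wells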); conditions: Csn5 deneddylation of SCF-Nedd8OG, 90 min, at 16.6 µM, stronger effect = higher value
COP9 signalosome complex subunit 5 (Homo sapiens), sequence (Q92905 whole entry, looked up, one chain of several): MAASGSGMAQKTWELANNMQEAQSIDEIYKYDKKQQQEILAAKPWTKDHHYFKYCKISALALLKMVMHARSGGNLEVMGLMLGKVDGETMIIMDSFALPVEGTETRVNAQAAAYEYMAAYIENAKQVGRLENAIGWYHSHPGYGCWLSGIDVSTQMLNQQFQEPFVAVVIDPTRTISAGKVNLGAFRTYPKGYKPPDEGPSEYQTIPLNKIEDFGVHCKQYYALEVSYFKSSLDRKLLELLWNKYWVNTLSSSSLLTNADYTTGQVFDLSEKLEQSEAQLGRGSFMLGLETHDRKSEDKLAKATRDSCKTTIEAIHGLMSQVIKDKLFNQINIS

[10] = target: 72 kDa type IV collagenase (Homo sapiens) (UniProt P08253); test: human MMP-2 inhibitors, single-point check – biochemical, fluorescence, single concentration, counter-screen for CSN deneddylation inhibitor project, confirmation (AID 720655;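 active means corrected plate-normalized z-score of 5 or more, or -5 or less, or inhibition of 15% or more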;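 further: plate controls were DMSO wells with enzyme for no effect and buffer wells lacking MMP-2 for full effect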); conditions: recombinant MMP-2, FRET substrate fluorescence, 60 min; at 16.6 µM
72 kDa type IV collagenase (Homo sapiens), sequence (P08253 whole entry, looked up): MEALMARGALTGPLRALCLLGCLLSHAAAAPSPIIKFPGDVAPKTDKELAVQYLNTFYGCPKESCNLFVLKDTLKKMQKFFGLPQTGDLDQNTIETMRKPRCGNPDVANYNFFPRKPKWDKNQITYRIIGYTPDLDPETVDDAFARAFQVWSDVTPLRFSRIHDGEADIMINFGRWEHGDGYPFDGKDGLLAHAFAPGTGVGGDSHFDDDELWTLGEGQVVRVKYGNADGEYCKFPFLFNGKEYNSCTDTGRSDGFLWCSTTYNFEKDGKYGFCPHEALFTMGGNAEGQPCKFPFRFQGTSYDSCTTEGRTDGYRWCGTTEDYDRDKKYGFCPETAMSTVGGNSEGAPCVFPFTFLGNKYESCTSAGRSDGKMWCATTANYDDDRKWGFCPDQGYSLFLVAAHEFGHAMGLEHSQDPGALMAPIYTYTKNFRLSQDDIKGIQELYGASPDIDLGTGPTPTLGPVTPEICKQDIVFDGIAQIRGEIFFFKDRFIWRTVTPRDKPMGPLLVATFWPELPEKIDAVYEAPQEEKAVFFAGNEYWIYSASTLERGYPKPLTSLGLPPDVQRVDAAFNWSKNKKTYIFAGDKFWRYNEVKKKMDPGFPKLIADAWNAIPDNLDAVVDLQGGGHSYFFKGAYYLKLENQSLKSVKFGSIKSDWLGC

[11] = target: Prothrombin (Bos taurus) (UniProt P00735); test: thrombin cleavage blockers, FP readout – biochemical, fluorescence polarization, single concentration, counter-screen for CSN deneddylation inhibitor project, confirmation (AID 720656;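 active means inhibition at or above a set limit, with a fluorescence interference ratio between 0.5 and a set maximum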); conditions: bovine thrombin cleavage of Ub4-pepOG, at 16.6 µM, stronger effect = higher value
Prothrombin (Bos taurus), sequence (P00735 whole entry, looked up): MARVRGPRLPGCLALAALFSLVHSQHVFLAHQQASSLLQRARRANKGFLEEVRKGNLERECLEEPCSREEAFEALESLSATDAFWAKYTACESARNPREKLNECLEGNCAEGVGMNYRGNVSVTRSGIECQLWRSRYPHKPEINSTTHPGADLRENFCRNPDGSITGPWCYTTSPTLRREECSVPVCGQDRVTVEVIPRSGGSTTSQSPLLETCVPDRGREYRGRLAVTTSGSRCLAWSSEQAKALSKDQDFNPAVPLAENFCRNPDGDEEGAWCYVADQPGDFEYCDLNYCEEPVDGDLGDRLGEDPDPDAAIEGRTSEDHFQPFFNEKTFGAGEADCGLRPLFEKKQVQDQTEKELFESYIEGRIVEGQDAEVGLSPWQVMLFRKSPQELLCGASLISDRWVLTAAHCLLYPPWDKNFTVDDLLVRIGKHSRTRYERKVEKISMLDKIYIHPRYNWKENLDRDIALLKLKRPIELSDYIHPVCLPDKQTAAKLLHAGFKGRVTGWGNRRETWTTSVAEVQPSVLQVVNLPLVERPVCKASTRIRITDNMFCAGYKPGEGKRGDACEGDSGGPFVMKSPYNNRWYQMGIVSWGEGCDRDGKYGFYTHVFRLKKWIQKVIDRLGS

[12] = lowers stimulated NF-kB luciferase signal in Jurkat – cell-based, luminescence, single concentration, T-cell NF-kB inhibitor project, confirmation (AID 435020); conditions: PMA/ionomycin-induced, 16 h, at 4 µM, stronger effect = higher value;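 further: plate controls were PMA/ionomycin stimulated DMSO wells for no effect and unstimulated DMSO wells for full effect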
[13] = target: Sentrin-specific protease 8 (Homo sapiens) (UniProt Q96LD8); test: human SENP8 peptidase blockers, hit retest – biochemical, luminescence, single concentration, confirmation (AID 488912;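 active means mean inhibition across replicates above about 50%, limit read from the data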); conditions: Recombinant SENP8, Z-RLRGG-aminoluciferin luminescence, 60 min; at 12.5 µM; stronger effect = higher value
Sentrin-specific protease 8 (Homo sapiens), sequence (Q96LD8 whole entry, looked up, the tested form may be a part): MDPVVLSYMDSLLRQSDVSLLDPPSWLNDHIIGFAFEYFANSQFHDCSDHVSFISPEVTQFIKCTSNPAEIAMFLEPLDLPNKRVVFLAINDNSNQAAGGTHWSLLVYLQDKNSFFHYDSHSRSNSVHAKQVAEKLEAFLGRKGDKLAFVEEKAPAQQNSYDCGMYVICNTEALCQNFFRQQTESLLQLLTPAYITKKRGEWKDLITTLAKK

[14] = target: Sentrin-specific protease 6 (Homo sapiens) (UniProt Q9GZR1); test: inhibition of human SENP6 catalytic domain – biochemical, luminescence, single concentration, confirmation (AID 488915;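 active means mean inhibition above about 50% in the one-dose retest, limit read from the data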); conditions: recombinant SENP6, Z-RLRGG-aminoluciferin luminescence; at 12.5 µM; stronger effect = higher value
Sentrin-specific protease 6 (Homo sapiens), sequence (Q9GZR1 628-1112 limits assumed): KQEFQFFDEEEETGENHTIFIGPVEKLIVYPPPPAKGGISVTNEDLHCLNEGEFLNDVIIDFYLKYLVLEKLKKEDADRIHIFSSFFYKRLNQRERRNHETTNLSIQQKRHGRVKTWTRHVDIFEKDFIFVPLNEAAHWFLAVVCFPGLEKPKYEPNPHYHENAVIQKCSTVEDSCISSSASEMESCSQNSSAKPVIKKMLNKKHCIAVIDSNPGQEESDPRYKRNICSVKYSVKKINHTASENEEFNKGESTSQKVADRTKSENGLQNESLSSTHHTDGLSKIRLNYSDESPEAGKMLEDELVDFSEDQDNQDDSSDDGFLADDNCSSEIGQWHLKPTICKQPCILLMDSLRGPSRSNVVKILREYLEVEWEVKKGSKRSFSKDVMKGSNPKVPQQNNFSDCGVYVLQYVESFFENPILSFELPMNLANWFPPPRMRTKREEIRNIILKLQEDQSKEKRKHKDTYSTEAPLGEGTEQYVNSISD

[15] = target: Sentrin-specific protease 7 (Homo sapiens) (UniProt Q9BQF6); test: human SENP7 peptidase blockers, hit retest – biochemical, luminescence, single concentration, confirmation (AID 488917;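 active means mean inhibition above about 50% in the one-dose retest, limit read from the data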); conditions: recombinant SENP7, Z-RLRGG-aminoluciferin luminescence, 40 min; at 12.5 µM; stronger effect = higher value
Sentrin-specific protease 7 (Homo sapiens), sequence (Q9BQF6 706-1050 limits assumed): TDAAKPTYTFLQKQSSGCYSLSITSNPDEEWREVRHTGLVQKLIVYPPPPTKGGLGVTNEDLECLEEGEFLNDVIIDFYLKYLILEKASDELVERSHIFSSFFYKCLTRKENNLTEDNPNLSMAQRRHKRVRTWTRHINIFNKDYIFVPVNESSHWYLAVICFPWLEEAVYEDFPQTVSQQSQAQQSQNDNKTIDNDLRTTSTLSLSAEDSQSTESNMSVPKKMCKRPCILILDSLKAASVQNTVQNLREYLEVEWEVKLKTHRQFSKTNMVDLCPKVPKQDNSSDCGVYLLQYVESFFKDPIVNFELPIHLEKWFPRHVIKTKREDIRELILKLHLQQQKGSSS

[16] = target: Caspase-3 (Homo sapiens) (UniProt P42574); test: human caspase-3 activity blockade, out-of-family – biochemical, single concentration, selectivity assay for SENP inhibitor project, confirmation (AID 488918;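 active means mean inhibition above about 50%, limit read from the data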;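 further: plate controls were enzyme with DMSO for no effect and wells without caspase-3 for full effect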); conditions: purified caspase-3, Z-DEVD-aminoluciferin luminescence, 60 min; at 12.5 µM; stronger effect = higher value
Caspase-3 (Homo sapiens), sequence (P42574 28-227 limits assumed): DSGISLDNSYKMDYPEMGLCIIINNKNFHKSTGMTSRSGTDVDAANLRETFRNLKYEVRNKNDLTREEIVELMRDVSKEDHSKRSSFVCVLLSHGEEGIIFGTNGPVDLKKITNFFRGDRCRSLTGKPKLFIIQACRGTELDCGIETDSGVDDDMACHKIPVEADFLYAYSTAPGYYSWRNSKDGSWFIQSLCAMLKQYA

[17] = Ultra-Glo luciferase signal interference – biochemical, single concentration, SENP8 reaction pre-completed, artefact control for SENP inhibitor project, confirmation (AID 488919;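 active means mean inhibition above about 50% when retested at one dose, limit read from the data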;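 further: plate controls were DMSO wells with completed reaction for no effect and substrate without enzyme for full effect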); conditions: Pre-incubated SENP8/Z-RLRGG-aminoluciferin, luciferase luminescence interference; at 12.5 µM; stronger effect = higher value
[18] = PERK-eIF2a-CHOP pathway stimulators, retested – cell-based, CHO-CHOP luciferase reporter, single concentration, confirmation (AID 463112; in the data active means activation above about 33%;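 further: 0% = DMSO wells and 100% = tunicamycin 10 µg/mL wells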); conditions: CHO-CHOP cells, CHOP-luciferase reporter luminescence; at 10 µM; stronger effect = higher value; percent of tunicamycin response, DMSO as zero
[19] = HIF-2a driven luciferase blockers, single dose – luminescence, 786-0 RCC cells, confirmation (AID 651580;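 active means mean inhibition across four replicates of at least 40 percent at the single tested concentration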); conditions: HIF-2a luciferase reporter luminescence, overnight, at 18.8 µM, stronger effect = higher value
[20] = HIF-1a luciferase reporter signal reduction – MiaPaCa-2 cells, single concentration, counter-screen for HIF-2a inhibitor project, confirmation (AID 651589;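 active means mean inhibition of the reporter signal across four replicates at the single tested dose of 50% or more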); conditions: MiaPaCa-2 HIF-1a luciferase reporter, desferoxamine, overnight; at 18.8 µM; stronger effect = higher value

C=CCn1c(C)cc(C2=NNC(=NCC)SC2)c1C
inhibition [1]: 24.4% (active) | inhibition [2]: 95.2% (active) | inhibition [3]: 99.4% | inhibition [4]: 98.1% | inhibition [5]: 98.4% | inhibition [6]: 98.1%

COc1ccc(C(=O)/C=C/Nc2ccccn2)cc1
inhibition [2]: 57.9% (active) | inhibition [3]: 95.5% | inhibition [4]: 94.2% | inhibition [5]: 96.2% | inhibition [6]: 96.7%

O=C(/C=C/c1ccc(Cl)c([N+](=O)[O-])c1)c1ccc(O)cc1
inhibition [7]: 103% (active) | inhibition [8]: -37.9% (inactive)

Cc1ccc(-c2cn3cc(C)ccc3n2)cc1
inhibition [1]: 29% (active)

CCC(C)Cn1c(O)cc2nn(-c3nc4ccccc4s3)c(=O)c-2c1C (centres undefined)
inhibition [9]: 102% (active) | inhibition [10]: 16% (active) | inhibition [11]: -1.66% (inactive)

COc1cc(SC)ccc1C(=O)NCCOc1ccccc1Cl
inhibition [12]: -81.7% (inactive)

COc1ccc(CS(=O)/C(Cl)=C(/Cl)C(=O)Nc2ccc(OC)nc2)cc1 (centres undefined)
inhibition [12]: 95.7% (active)

CCOc1cc(C(=O)N2CCc3cc(OC)c(OC)cc3C2)ccc1OC(F)F
inhibition [12]: 57.9% (active)

COc1ccccc1NC1=NC(c2ccc(Cl)cc2)N=C(N)N1 (centres undefined)
inhibition [12]: 18.7% (inactive)

CCN(CC)c1ccc(/C=N/NC(=O)c2cnccn2)c(O)c1
inhibition [12]: -7.5% (inactive)

Cc1cccc(NS(=O)(=O)c2ccc(-c3cnc(C4CC4)o3)cc2)c1
inhibition [12]: 53.5% (active)

Cc1ccccc1Nc1nc(N)nc(CSc2ccccc2)n1
inhibition [12]: -82.8% (inactive)

COc1ccccc1C1C2=C(COC2=O)Nc2cc3c(cc21)OCO3 (centres undefined)
inhibition [12]: 23.4% (inactive)

CCOc1ccc(NC(=O)c2ccc(NC(=O)COC(=O)c3ccc(NC(=O)CC#N)cc3)cc2)cc1
inhibition [12]: -36.5% (inactive)

C/C(=N\NC(=O)c1ccccc1F)c1ccccn1
inhibition [12]: 4.3% (inactive)

COc1cc(N=Cc2c(O)[nH]c3ccccc23)cc(OC)c1OC
inhibition [12]: -14% (inactive)

Cn1c(-c2ccc(C(F)(F)F)cc2)cc2onc(-c3ccccc3)c2c1=O
inhibition [12]: -121% (inactive)

COc1ccc(NC(=O)/C(Cl)=C(/Cl)S(=O)Cc2ccc(C)cc2)cn1 (centres undefined)
inhibition [12]: 100% (active)

Cn1nccc1C(=O)NC1CCCc2c1cnn2-c1ccccc1F (centres undefined)
inhibition [12]: 68.1% (active)

CCOc1ccccc1NC(=O)Cn1nnc(C(=O)NCc2cccs2)c1N
inhibition [12]: 51.6% (active)

CC(C)Sc1ncnc2c1cnn2-c1ccccc1
inhibition [12]: -138% (inactive)

Cc1ccc(-n2ncc3c2CC(C)(C)CC3NC(=O)Cc2c(C)noc2C)cc1 (centres undefined)
inhibition [12]: -15.6% (inactive)

COc1ccccc1N1CCN(C(=O)c2cc(=O)c3cc(C)cc(C)c3o2)CC1
inhibition [12]: 54% (active)

Cc1ccc(S(=O)(=O)C2(S(=O)(=O)c3ccc(C)cc3)CCCC2)cc1
inhibition [12]: 24.9% (inactive)

Cn1nccc1C(=O)NC1CCCc2c1cnn2-c1ccc(F)cc1F (centres undefined)
inhibition [12]: 76.3% (active)

CSc1nc(N(C)NC(=O)c2cccc(C)c2)c2ccccc2n1
inhibition [12]: 57.2% (active)

CCCOc1ccccc1C1CC(=O)Nc2cc3c(cc21)OCO3 (centres undefined)
inhibition [12]: 62% (active)

COc1cc2c(cc1OC)CN(C(=O)c1cc(=O)c3ccccc3o1)CC2
inhibition [12]: 21.4% (inactive)

Cc1c(/C=N\NC(=O)c2cc3ccccc3o2)c2ccccc2n1C
inhibition [12]: -0.3% (inactive)

COc1ccc(-n2ncc3c(N4CCc5ccccc54)ncnc32)cc1
inhibition [12]: -93.4% (inactive)

COc1cc(C(=O)NN(CCC#N)C2=NS(=O)(=O)c3ccccc32)cc(OC)c1OC
inhibition [12]: -119% (inactive)

CCOC(=O)c1ccc(NC(=O)Cn2cnc3cc(C)c(C)cc32)cc1
inhibition [12]: 66.2% (active)

N=c1c2c(-c3ccccc3)c(-c3ccccc3)n(Cc3ccccc3)c2ncn1CCCO
inhibition [12]: 24.1% (inactive)

Cc1cccc(-n2c(C)cc(/C=N\NC(=O)c3cccs3)c2C)c1
inhibition [12]: 6.7% (inactive)

CC(=O)c1ccc(Oc2cc(C)nc(-n3nc(C)cc3C)n2)cc1
inhibition [12]: 58.9% (active)

Cc1ccc(N2CCN(c3ccc([N+](=O)[O-])cn3)CC2)c(C)c1
inhibition [12]: 15.2% (inactive)

O=C(COC(=O)c1ccc(F)cc1)NCC1COc2ccccc2O1 (centres undefined)
inhibition [12]: 12.1% (inactive)

CCCOC(=O)c1[nH]c2c(c1C)C(=O)CC(c1cccs1)C2 (centres undefined)
inhibition [12]: 52.4% (active)

O=C(NCc1ccc2c(c1)OCO2)c1cc([N+](=O)[O-])ccc1N1CCOCC1
inhibition [12]: 38.1% (inactive)

O=C(NCCC1CCCCN1S(=O)(=O)c1cccs1)C(=O)Nc1ccc(F)cc1F (centres undefined)
inhibition [12]: -3.5% (inactive)

Cc1nnc(N/N=C/c2ccccn2)[nH]c1=O
inhibition [12]: 63.8% (active)

Cc1cccc(N(C)C(=O)c2cc3c(=O)[nH]c4ccc(C)cc4c3s2)c1
inhibition [12]: 16.9% (inactive)

O=C(Nc1ccccc1Cl)/C(Cl)=C(\Cl)S(=O)c1ccccc1 (centres undefined)
inhibition [12]: 59.8% (active)

Cc1cc(=O)oc2cc(OCC3CC(c4ccccc4Cl)=NO3)ccc12 (centres undefined)
inhibition [12]: 54.6% (active)

Cc1ccc(SCCSc2ncccn2)cc1
inhibition [12]: -64.3% (inactive)

CCCOc1ccc(C(=O)NCCc2ccccc2)cc1
inhibition [12]: -82% (inactive) | inhibition [13]: 13.2% (inactive) | inhibition [14]: 62% (active) | inhibition [15]: 88.3% (active) | inhibition [16]: 78% (active) | inhibition [17]: -5.4% (inactive)

Fc1ccccc1/C=N/Nc1cc(N2CCCCC2)ncn1
inhibition [12]: -109% (inactive) | inhibition [13]: 17.6% (inactive) | inhibition [14]: 16.9% (inactive) | inhibition [15]: 16.6% (inactive) | inhibition [16]: 25.2% (inactive) | inhibition [17]: 6.6% (inactive)

COc1ccc(-c2csc(-c3cccs3)n2)cc1OC
inhibition [12]: -54.3% (inactive)

CCn1c(/C=C/c2ccc([N+](=O)[O-])o2)nc2ccccc2c1=O
inhibition [12]: 23.7% (inactive) | activation [18]: 14.3% (inactive) | inhibition [19]: -36.9% (inactive) | inhibition [20]: 105% (active)

O=C(Nc1ccc2c(c1)OCCO2)C1CCCN(c2ncccn2)C1 (centres undefined)
inhibition [12]: -110% (inactive)

Cc1cc(N)n2nc(-c3ccc(C(C)(C)C)cc3)cc2n1
inhibition [12]: -164% (inactive)

CC(C)c1ccc(NC(=O)NC2CCCCC2)cc1
inhibition [12]: -175% (inactive)

Cc1csc(SCC(=O)Nc2sccc2C#N)n1
inhibition [12]: -98.6% (inactive) | inhibition [13]: 93.1% (active) | inhibition [14]: 96.1% (active) | inhibition [15]: 101% (active) | inhibition [16]: 97.1% (active) | inhibition [17]: 94.4% (active)

Cc1ccc2nc(-c3ccncc3)cc(C(=O)Nc3ccc(OC(F)F)cc3)c2c1
inhibition [12]: 28.2% (inactive)
